High-throughput results deposited in PubChem BioAssay by several laboratories.
ABHD5 PLIN5 PPI: inhibitors of human ABHD5-perilipin-5 interaction; Q00G26+Q8WTS1; Split G. princeps luciferase complementation, luminescence, 4 h; inhibition, % at 4 µM; 360,000 compounds, 0.78% hits; AID 602281;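 active means inhibition above the mean inhibition across every tested compound plus 3 SD, cut at about 22% in these data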;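 further: 0% = DMSO only wells and the 100% control is not disclosed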
HIF-2a block: inhibitors of HIF-2a; 360,000 compounds, 0.72% hits; 786-0 RCC cells HIF-2a reporter, luciferase luminescence, overnight; inhibition, % at 18.8 µM; AID 624352;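 active means inhibition of the luminescence signal of 40% or more relative to plate controls, in a single-dose primary screen at 18.75 µM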
CF NFkB block: inhibitors of cystic fibrosis induced NF-kB; inhibition, % at 5 µM; KKLEB NF-kB-GFP reporter, PAF-induced, GFP fluorescence overnight; 360,000 compounds, 0.86% hits; AID 588850;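 active means at least 50% inhibition at 5 µM, scaled per plate between neutral and stimulator controls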;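 further: PAF is a Pseudomonas aeruginosa culture filtrate used as stimulus; plate controls were PAF-stimulated DMSO wells for no effect and unstimulated DMSO wells for full effect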
Peg3 prom inh: reduces Peg3 promoter-driven luciferase expression in HeLa; HeLa PEG-Prom luciferase reporter, luminescence, overnight; inhibition, % at 20 µM; 360,000 compounds, 1.7% hits;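 active means inhibition of at least 50% at 20 µM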
MITF TRPM1 inh: MITF TRPM1 promoter inhibition in SK-MEL-5 cells; SK-MEL-5 TRPM1 promoter luciferase, 24 h; inhibition, % at 12.5 µM; 330,000 compounds, 0.83% hits; AID 488899;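 active means mean inhibition across replicates of 60% or more, whatever share of single replicates reaches that level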
KKLEB tox: reduces viability of KKLEB cystic fibrosis airway cells. KKLEB CF airway cells viability, ATPlite luminescence, overnight; active compounds read low; cells stimulated with P. aeruginosa culture filtrate. activity change (cytotoxicity), % at 5 µM. 360,000 compounds, 0.36% hits;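 active means corrected activity change at or below -50% at 5 µM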
ABHD5-PLIN5 conf: ABHD5-PLIN5 interaction inhibition, confirmed | biochemical ABHD5-PLIN5 interaction, luminescence | 2,200 compounds, 67% hits | AID 651612 | shares compounds with ABHD5 PLIN5 PPI | inhibition, % at 4 µM; in the data active means inhibition above about 23%;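 further: 0% = DMSO vehicle wells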
HNF4 split-luc: HNF4 split-luciferase signal hit, counter-screen; shares compounds with ABHD5 PLIN5 PPI; HNF4 dimerization, luminescence, biochemical; inhibition, % at 4 µM; 2,200 compounds, 77% hits; AID 651674;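 active means mean inhibition across replicate wells exceeding the computed hit threshold, cut at about 13% in these data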;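 further: light from luciferase halves that rejoin when HNF4 fusion proteins dimerize; 0% = DMSO only wells and the 100% control is not given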
Active calls of the source: *; x = no result given. An excerpt weighted towards active compounds, which were near 3.1% of everything screened.

SMILES | ABHD5 PLIN5 PPI | HIF-2a block | CF NFkB block | Peg3 prom inh | MITF TRPM1 inh | KKLEB tox | ABHD5-PLIN5 conf | HNF4 split-luc
O=C1Nc2ccccc2/C1=C/c1cnc(-c2ccccc2)[nH]1 | 2 | -191 | 15 | -98 | -43 | -24 | x | x
C=CCOC(=O)C(=O)/C=C/c1csc2ccccc12 | 14 | -10 | -4 | 2 | 14 | 7 | x | x
COc1cccc(/C=N/N2CCN(c3ccncc3S(=O)(=O)N3CCCCC3)CC2)c1 | -8 | 26 | 3 | 21 | -10 | 3 | x | x
C=CCn1c(O)c(C2=c3ccccc3=NC2=O)c2ccccc21 | 90* | 45* | 29 | 49 | 21 | -10 | 85* | 107*
CC(=O)Nc1sc(N)nc1-c1ccccc1 | -10 | -1 | 8 | 0 | -1 | -6 | x | x
O=C(NCc1ccco1)c1cnn2c(C(F)(F)F)cc(-c3cccs3)nc12 | 24* | 6 | -8 | 10 | 10 | -4 | 25* | 47*
O=[N+]([O-])c1ccc(N2CCc3ccccc3C2)nc1 | 33* | -91 | 16 | -74 | -21 | -29 | 16 | 20*
COc1ccccc1NC(=O)N(C)C[C@H]1OCc2cnnn2CCCC(=O)N([C@H](C)CO)C[C@H]1C | -4 | 9 | 7 | -12 | x | 3 | x | x
Nc1c(N2CCOCC2)cc(Cl)c2nonc12 | -13 | -45 | 10 | -32 | -9 | -16 | x | x
COc1ccc(NC(=O)C(Cl)=C(Cl)Cl)cn1 | 5 | -10 | -2 | 15 | -15 | 3 | x | x
Brc1ccc2nc(-c3ccco3)c(CC3CCCCC3)n2c1 | 24* | -4 | 23 | -30 | x | -1 | 28* | 38*
CCCS(=O)(=O)NC(=O)C1(C)CCCN(C(=O)c2cc(C(C)(C)C)nn2C)C1 (stereo not given) | -3 | 6 | -10 | 6 | x | 2 | x | x
O=C(Nc1cc(S(=O)(=O)N2CCCCC2)ccc1N1CCCCC1)c1ccncc1 | -1 | 23 | -5 | 9 | 3 | 2 | x | x
Cc1ccc(-c2nc3cnccn3c2Nc2ccccc2)o1 | 25* | -91 | 7 | -78 | x | -14 | 39* | 84*
O=C(CC1S/C(=N/N=C/c2c[nH]c3ccccc23)NC1=O)Nc1ccccc1 (stereo not given) | 23* | -31 | -3 | 1 | 2 | 2 | 20 | 11
CC1CN(c2cc(=O)n(-c3ccccc3)c(=O)[nH]2)CC(C)O1 (stereo not given) | 36* | 4 | -14 | 7 | 6 | 6 | 3 | 0
CC(C)(C)OC(=O)N1CCCC(C(=O)Nc2ccc(C(=O)NC3CC3)cc2)C1 (stereo not given) | 35* | 2 | -9 | 12 | -3 | 3 | 2 | 5
Clc1ccccc1Nc1nc(-c2ccncc2)nc2ccccc12 | -5 | 23 | -10 | -1 | -22 | 0 | x | x
Cc1ccc(S(=O)(=O)n2nc(C)cc2C)cc1 | 1 | 3 | -6 | 11 | 2 | 13 | x | x
Cc1cccc(C)c1NC(=O)C[N+](C)(C)CC(O)COc1cccc2ccccc12 (stereo not given) | 47* | 16 | -11 | 13 | 5 | 4 | 34* | 17*
COc1ccc(N2C(=O)CC(Sc3nnc(-c4ccccc4)o3)C2=O)cc1 (stereo not given) | 43* | 4 | 26 | 85* | 16 | 5 | 55* | 83*
CCOC(=O)C1=CC[C@@H](c2ccccc2)N(S(=O)(=O)c2ccc(C)cc2)[C@@H]1C#N | 48* | -46 | x | x | x | x | 50* | 58*
COc1ccc(S(=O)(=O)N2CCOC2CNC(=O)C(=O)NCCCN(C)C)cc1C (stereo not given) | -6 | 17 | 6 | 12 | 2 | -19 | x | x
CCOc1cc(/C=C2\CCC/C(=C\c3cc(Cl)c(O)c(OCC)c3)C2=O)cc(Cl)c1O | 55* | 89* | 52* | 81* | 72* | -50* | 68* | 48*
CCOC(=O)c1ccc(N=c2sc(C(=O)OC)cc(=O)n2-c2ccc(C(=O)OCC)cc2)cc1 | 34* | 39 | 17 | 99* | 30 | -19 | 92* | 88*
SMILES | ABHD5 PLIN5 PPI | HIF-2a block | CF NFkB block | Peg3 prom inh | MITF TRPM1 inh | KKLEB tox | ABHD5-PLIN5 conf | HNF4 split-luc
O=C(N/N=C/c1ccc(N2CCCCC2)o1)c1ccccc1[N+](=O)[O-] | 26* | 12 | -1 | 2 | 16 | 13 | 38* | 66*
O=C(/C=C/c1cccc([N+](=O)[O-])c1)c1ccc([N+](=O)[O-])o1 | 72* | 44* | 97* | 100* | 99* | -89* | 105* | 111*
Cc1ccc(/C(O)=C2/C(=O)C(=O)OC2c2ccc(Cl)cc2)cc1 (stereo not given) | 32* | -44 | 2 | -36 | 4 | 3 | 57* | 37*
CC(=O)c1sc(NC(=O)CS(=O)(=O)c2ccc(F)cc2)nc1C | 6 | -14 | -18 | 1 | -10 | 6 | x | x
COc1ccc(CCN(C)C(=O)CNC(=O)c2ccc3c(c2)OCO3)cc1OC | 3 | 7 | 20 | 12 | -4 | -4 | x | x
N#C/C(=C\c1ccc(Sc2ccccc2)o1)c1nc2ccccc2[nH]1 | 12 | -218 | 4 | -269 | -116 | -20 | x | x
O=C(CSc1nnnn1C1CCCCC1)Nc1ccccc1N1CCOCC1 | 3 | 2 | 0 | 18 | -7 | -19 | x | x
Cc1ccc(-n2nc(C)c3c(C)c(CCC(=O)NCC4CCCO4)c(=O)n(C)c32)cc1 (stereo not given) | -5 | 7 | 4 | 20 | 18 | 4 | x | x
CCOC(=O)CNC(c1ccccc1)c1cc(Br)ccc1NC(=O)CCN1CCOCC1 (stereo not given) | 24* | 28 | 18 | 22 | -2 | -11 | 3 | 39*
O=C1OC(/C(=C\Nc2cc(Cl)ccc2O)[N+](=O)[O-])c2ccccc21 (stereo not given) | 62* | 17 | 0 | 14 | 6 | -2 | 15 | 50*
COc1ccc(NC(=O)CN(C)C(=O)c2cc(-c3ccncc3)nc3ccccc23)cc1 | 3 | 4 | 16 | 21 | 2 | -10 | x | x
CCOc1ccc(C(=O)NC2C(=O)N3C(C(=O)O)=C(COC(C)=O)CSC23)cc1OCC (stereo not given) | 32* | 11 | 8 | 2 | 1 | -1 | 11 | 29*
Cc1cc(N(CCO)CCO)ccc1N=Nc1cc(F)ccc1F | 31* | -242 | 23 | -139 | -69 | 0 | 22* | 17*
COc1cccc(/C=C/C(=O)c2cccc([N+](=O)[O-])c2)c1 | 64* | -26 | 3 | 17 | 7 | 1 | 97* | 97*
OCCN1CCN(CC(O)COc2ccc(C34CC5CC(CC(C5)C3)C4)cc2)CC1 (stereo not given) | 36* | 7 | 21 | 114* | 22 | -43 | 15 | 5
C[C@@H]1COC(=O)CCC/C=C\C[C@@H](CC(=O)N(CCO)Cc2ccccc2)C(=O)N1 | -6 | 4 | -12 | -5 | -1 | 6 | x | x
Cc1ccc2c(c1)c(C1=c3ccccc3=NC1=O)c(O)n2C | 33* | 42* | 53* | 21 | 14 | -15 | 88* | 108*
